Test results published in PubChem BioAssay (NCI).
The panel holds about 79,000 compounds, 15% with a hit somewhere; the sample as a whole holds those more often. Activity calls are given as the source filed them. Cut-off read from the data, not from the text of the source: active = growth inhibition above about 70%; inactive = the rest.

Legend:
[1] = NCI Yeast Anticancer Drug Screen. Data for the rad50 strain (AID 155);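 note: 0% = growth of vehicle-only cultures of the same strain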; details: S. cerevisiae rad50 strain growth inhibition; at 50.0 µM; active compounds read high
Outline: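 Readout: growth inhibition relative to vehicle-treated cultures. Compound exposure was carried out in a genetically defined yeast strain deficient in DNA damage repair.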

[2] = NCI Yeast Anticancer Drug Screen. Data for the mec2-1 strain (AID 157); details: S. cerevisiae mec2-1 strain, at 50.0 µM, active compounds read high
Outline: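 Strain: mec2-1 (DNA repair/cell cycle alteration). Compound exposure, then growth measured; inhibition expressed relative to vehicle.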

[3] = NCI Yeast Anticancer Drug Screen. Data for the sgs1 mgt1 strain (AID 161);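 note: 0% = growth of cultures given vehicle only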; details: S. cerevisiae sgs1 mgt1 strain, at 50.0 µM, active compounds read high
Outline: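 Mutant yeast exposed to compound; growth scored against vehicle-only wells.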

[4] = NCI Yeast Anticancer Drug Screen. Data for the cln2 rad14 strain (AID 165);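 note: 0% = growth equal to vehicle treated cultures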; details: S. cerevisiae cln2 rad14 strain, at 50.0 µM, active compounds read high
Outline: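 Compounds are applied to the cln2 rad14 yeast strain, and growth is then compared with that of vehicle-treated cultures to give inhibition.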

[5] = NCI Yeast Anticancer Drug Screen. Data for the bub3 strain (AID 167); details: S. cerevisiae bub3 mutant strain, at 50.0 µM, active compounds read high
Outline: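 Readout: yeast growth inhibition, expressed relative to vehicle-only wells. The test organism is a mutant strain from a panel with lesions in DNA repair or checkpoint genes.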

[6] = NCI Yeast Anticancer Drug Screen. Data for the mlh1 rad18 strain (AID 175); details: S. cerevisiae mlh1 rad18 strain growth inhibition; at 50.0 µM; active compounds read high
Outline: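 Read-out is yeast growth inhibition, calculated against vehicle-only controls. The compound was applied to a strain engineered with DNA damage repair alterations.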

Measured: growth inhibition

Nc1cc(Cl)c2c(c1)C(=O)c1ccccc1-2
inactive: [1] -2.45% | [2] 0.7% | [3] -3.95% | [4] -5.3% | [5] -5.3% | [6] -5.4%

O=[N+]([O-])c1ccc2[nH]c3nc4ncccc4nc3c2c1
inactive: [1] -3.4% | [2] 3.35% | [3] 4.7% | [4] -20.1% | [5] 0.25% | [6] 0.7%

O[C@@H]1CC2(Cl)CC1(Cl)C(Cl)=C2Cl (stereo partly specified)
inactive: [1] 19.4% | [2] 5.5% | [3] 11.7% | [4] -2.05% | [5] -4.1% | [6] 18.5%

CC(C)C(NC(=O)C1CSC(C)(C)N1C=O)C(N)=O (stereo unspecified)
inactive: [1] -5.2% | [2] -31.6% | [3] 12.3% | [4] -6.7% | [5] 36.7% | [6] -25.2%

Cc1cc(O)c([N+](=O)[O-])c(C)c1[N+](=O)[O-]
inactive: [1] 2.2% | [2] 35.2% | [3] 3.5% | [4] 41.2% | [5] 39.3% | [6] 0.25%

COC(=O)/C(C#N)=C/NC(=S)Nc1ccccc1
inactive: [1] -48.1% | [2] -0.85% | [3] -44.5% | [4] 11.2% | [5] -26.3% | [6] -33.2%

COCc1nc2c(=O)[nH]c(N)nc2[nH]c1=O
inactive: [1] 2.55% | [2] -3.55% | [3] -4.8% | [4] -0.25% | [5] 1.7% | [6] 1.1%

CC1C=CC(C(=O)Nc2ccc(Cl)c(Cl)c2)N1C (stereo unspecified)
inactive: [1] 1% | [2] 12.2% | [3] 7.6% | [4] -33.9% | [5] -11.9% | [6] 2.75%

C[C@H](CCc1nc(C#N)c(N)o1)[C@H]1CC[C@H]2[C@@H]3CCC4C[C@@H](O)CC[C@]4(C)[C@H]3C[C@@H](O)[C@]12C (stereo partly specified)
inactive: [6] 46%
active: [1] 87% | [2] 91.6% | [3] 86% | [4] 87.7% | [5] 84%

C=C1C(=O)O[C@@H]2/C=C(\C)CC/C=C(/C)CC[C@@H]12
inactive: [1] 45.8% | [2] 52.2% | [3] 61.6% | [4] 32.8% | [5] 54.4% | [6] 58.1%

CCC(=O)c1ccc2c(ccc3ccccc32)c1O
inactive: [1] -18.3% | [2] -6.8% | [3] -4.15% | [4] -22.1% | [5] 2.85% | [6] -11.6%

COc1cc(/C=C(\OC(C)=O)c2ccc3c(c2)OCO3)cc(OC)c1OC
inactive: [1] -5% | [2] -0.95% | [3] 33.2% | [4] 13.6% | [5] 44% | [6] -19.1%

c1ccc(CCN(c2ccccc2)c2ccccc2)cc1
inactive: [1] 21.1% | [2] -2.4% | [3] -11.2% | [4] 9.8% | [5] 7.55% | [6] 1.2%

CN1C(=O)NC(C)(C)C1=O
inactive: [1] -1.5% | [2] 3.3% | [3] -1.75% | [4] -13.7% | [5] -8.45% | [6] -4.95%

Cc1nc2cc(N)c(F)cc2[nH]1
inactive: [1] -14.6% | [2] -6.95% | [3] 21.4% | [4] 12.8% | [5] 16.4% | [6] -0.1%

COC(=O)/C=C(\C(=O)c1ccccc1)c1ccccc1
inactive: [1] 6.05% | [2] 4.25% | [3] -4.1% | [4] 8.95% | [5] 0.3% | [6] 11.9%

O=S1c2ccc(Cl)cc2CC(SSC2Cc3cc(Cl)ccc3S(=O)c3ccccc32)c2ccccc21 (stereo unspecified)
inactive: [1] 18.5% | [2] -35.6% | [3] -7.65% | [4] 6.15% | [5] 10.5% | [6] -9%

NC1=NN(O)C2=CC(Br)C=CC2=N1 (stereo unspecified)
inactive: [1] 10.3% | [2] -7.4% | [3] 11.6% | [4] 7.55% | [5] 43.1% | [6] 22.4%

COc1ccc2ccc3c(c2c1)C(=O)C(CC(N)=O)C3 (stereo unspecified)
inactive: [1] 1.75% | [2] 1.2% | [3] -10.7% | [4] 0.4% | [5] -4.1% | [6] 15%

S=C(NCN1CCCCC1)NCN1CCCCC1
inactive: [1] 9.55% | [2] 9.1% | [3] 4.95% | [4] -50.1% | [5] 23.8% | [6] 33.5%

O=C1CCN(Cc2ccco2)C(=O)N1
inactive: [1] 1% | [2] -12.3% | [3] 10.9% | [4] -41% | [5] -5.7% | [6] 10.2%

NC(=O)C1(c2cccs2)CCCC1
inactive: [1] 4.9% | [2] 3.4% | [3] 6.5% | [4] -26.1% | [5] -12.3% | [6] 26.2%

SCCNCc1ccccn1
inactive: [1] -22.1% | [2] -36.1% | [3] -17.4% | [4] 14.3% | [5] -37.4% | [6] -3.65%

COC(=O)CCNc1c(OC)ccc2ccccc12
inactive: [1] 22.1% | [2] 3.85% | [3] 11.8% | [4] 17.9% | [5] 28.4% | [6] -5%

CCOC(=O)c1ccc(N=NC2Sc3nc4ccccc4n3C2=O)cc1 (stereo unspecified)
inactive: [1] -23.6% | [2] -2.4% | [3] -2.65% | [4] -51.4% | [5] 21.8% | [6] -6.3%

COC(=O)CCC(=O)c1ccc2c(c1)CC1(C2)Cc2ccc(C(=O)CCC(=O)OC)cc2C1
inactive: [1] -1.45% | [2] -30.6% | [3] -22.4% | [4] 5.35% | [5] -20.1% | [6] 2.9%

CN(CC(=O)O)C(=N)N
inactive: [1] -8.3% | [2] -11.8% | [3] -19.9% | [4] -2.75% | [5] -24.6% | [6] -9.2%

Oc1ccccc1/C=N/Nc1nc(N/N=C/c2ccccc2O)nc(N/N=C/c2ccccc2O)n1
inactive: [1] 25.3% | [2] 20.5% | [3] 27.4% | [4] 16.9% | [5] -6.7% | [6] 15.9%

Clc1cccc2nsnc12
inactive: [1] 12.9% | [2] -12.1% | [3] -3.15% | [4] -49% | [5] 5.15% | [6] 6.1%

CC1=NOC2(C1)/C(=N/O)CCC/C2=N\O (stereo unspecified)
inactive: [1] -3.65% | [2] -25.1% | [3] -1.5% | [4] 20.9% | [5] -11.6% | [6] 0.45%

N#CCSc1c(-c2ccccc2)c(=O)n(-c2ccccc2)c(=S)n1-c1ccccc1
inactive: [1] 20.7% | [2] -17.9% | [3] -2.3% | [4] -16.8% | [5] -20.6% | [6] -0.65%

O=C(O)c1cccc(Br)c1[N+](=O)[O-]
inactive: [1] -19.9% | [2] -7.9% | [3] -26.6% | [4] -36.1% | [5] -8.1% | [6] -5.9%

Nc1ccccc1Br
inactive: [1] 29.6% | [2] 34.5% | [3] 21.4% | [4] -31% | [5] 12.2% | [6] 20.6%

CC1=NN2C(c3ccc(C)cc3)=CSC2=NC(C)(C)C1
inactive: [1] 20.6% | [2] -1.45% | [3] 2.45% | [4] 19.8% | [5] 5% | [6] -1.1%

CCCCCCC(=O)C(=O)O
inactive: [1] 41.4% | [2] 37.8% | [3] 35.5% | [4] 3.65% | [5] 18.9% | [6] 59.5%

Cc1ccc(NC(=O)c2cccc(C(=O)Nc3ccc(C)c(Cl)c3)c2)cc1Cl
inactive: [1] -28.1% | [2] -16.6% | [3] -11.2% | [4] -35% | [5] -5.55% | [6] 8.6%

N#C/C(=C\c1cc(F)cc(F)c1)c1ccccn1
inactive: [1] 9.7% | [2] -0.95% | [3] 0.65% | [4] 3.25% | [5] 3.2% | [6] 30.2%

C/C(=N\NS(=O)(=O)c1ccc(C)cc1)c1ccc[n+]([O-])n1
inactive: [1] 4.9% | [2] -2.4% | [3] 5.8% | [4] 7.4% | [5] 6.2% | [6] -0.55%

O=C1c2ccccc2C(=O)c2c1cc1c(c2O)OCO1
inactive: [1] 23.4% | [2] 13.4% | [3] 20.1% | [4] -10.2% | [5] -38% | [6] 46.9%

CN(C)CCN=C1Nc2ccccc2C(=O)N2CSCC12 (stereo unspecified)
inactive: [1] -3.25% | [2] -1.95% | [3] -8.7% | [4] -1.25% | [5] -15.3% | [6] 17.3%

Cc1ccnc2[nH]c(-c3cccc(Cl)c3)cc(=O)c12
inactive: [1] -23.4% | [2] -18.6% | [3] -41% | [4] -33% | [5] -24.8% | [6] -58.5%
